Experimental data as given in the antibiotic and cytotoxicity screens of Wong et al. (2023).
About 3,300 (8.5%) of roughly 39,000 compounds were called active. Many of the other results were omitted from the sample, so actives are more common in it than they were.

test system: HepG2; experiment: cytotoxicity call (relative viability < 0.9); details: 10 µM

Compound	cytotoxicity call
C#CC1(O)CCC2C3CCC4=CC(=O)CCC4C3CCC21CC (stereo unspecified)	inactive
CCOC(=O)Cc1c(C)[nH]c(=O)[nH]c1=O	inactive
COc1ccc(S(=O)(=O)Nc2ccc3c(c2)C(=O)N([C@H](C)CO)C[C@@H](C)[C@@H](CN(C)Cc2ccc4c(c2)OCO4)OCCCC[C@@H](C)O3)cc1	inactive
CC(C)n1c(C=CC(O)CC(O)CC(=O)[O-])c(-c2ccc(F)cc2)c2ccccc21.[Na+] (stereo unspecified)	active
CN1CCN(C(=O)C[C@H]2CC[C@H]3[C@@H](COC[C@H](O)CN3CC3CCCC3)O2)CC1	inactive
Cc1noc(C)c1S(=O)(=O)Nc1ccc2c(c1)CC(=O)N([C@@H](C)CO)C[C@H](C)[C@H](CN(C)S(=O)(=O)c1ccc(F)cc1)O2	inactive
C[C@@H]1CCCCO[C@H](CN(C)C(=O)CCCN(C)C)[C@@H](C)CN([C@@H](C)CO)C(=O)c2cc(NC(=O)Nc3ccc(F)cc3)ccc2O1	inactive
O=C1N(Cc2ccccc2)Cc2ccccc2C[C@]12N=C(c1ccc(OCCCO)cc1)O[C@@H]2c1ccccc1	inactive
O=C(C[C@@H]1C=C[C@@H](NC(=O)C2CCC2)[C@H](CO)O1)NCCCN1CCOCC1	inactive
C[C@H](CO)N1C[C@H](C)[C@H](CN(C)S(=O)(=O)c2ccccc2)Oc2ccc(NS(=O)(=O)c3ccc(F)cc3)cc2C1=O	inactive
C[C@H](CO)N1C[C@H](C)[C@H](CN(C)Cc2ccc(-c3ccccc3)cc2)Oc2ccc(NC(=O)Cc3cn(C)c4ccccc34)cc2C1=O	active
C[C@H](CO)N1C[C@H](C)[C@H](CN(C)C(=O)Nc2ccc(C(F)(F)F)cc2)OCCCC[C@H](C)Oc2ccc(NS(=O)(=O)c3ccc(F)cc3)cc2C1=O	inactive
COc1ccc(S(=O)(=O)Nc2ccc3c(c2)C(=O)N([C@@H](C)CO)C[C@H](C)[C@@H](CN(C)Cc2ccccc2)OCCCC[C@H](C)O3)cc1	inactive
COc1ccccc1[C@@H](NC(=O)C1CCN(CCc2ccc(Br)cc2)CC1)c1ccccn1	inactive
C[C@@H]1CCCCO[C@H](CN(C)S(=O)(=O)c2ccc(F)cc2)[C@@H](C)CN([C@H](C)CO)C(=O)c2cc(NC(=O)Nc3ccc(F)cc3)ccc2O1	inactive
C[C@H]1CN([C@@H](C)CO)C(=O)CCCn2cc(nn2)CO[C@@H]1CN(C)C(=O)Nc1cccc2ccccc12	inactive
COc1c2occc2cc2ccc(=O)oc12	active
C=CCC[C@H](Cc1ccc(F)cc1)C(=O)O[C@H](CNC(=O)[C@@H](CC=C)CC(=O)N[C@@H](CO)Cc1ccccc1)c1ccccc1	inactive
COc1ccc(CN(C)C[C@@H]2OCCCC[C@H](C)Oc3ccc(NC(=O)Nc4ccc(F)cc4)cc3C(=O)N([C@H](C)CO)C[C@@H]2C)cc1	active
Cc1ccc(S(=O)(=O)Nc2ccc3c(c2)C(=O)N([C@@H](C)CO)C[C@H](C)[C@H](CN(C)Cc2ccc4c(c2)OCO4)OCCCC[C@H](C)O3)cc1	inactive
C[C@H](CO)N1C[C@H](C)[C@H](CN(C)Cc2ccc(C(F)(F)F)cc2)OCCCC[C@H](C)Oc2ccc(NC(=O)c3ccncc3)cc2C1=O	inactive
C[C@@H]1CN([C@H](C)CO)C(=O)c2cccc(NC(=O)c3cnccn3)c2O[C@H]1CN(C)C(=O)Nc1ccc2c(c1)OCO2	inactive
C[C@@H]1CCCCO[C@@H](CN(C)C(=O)CCC(F)(F)F)[C@H](C)CN([C@H](C)CO)C(=O)c2cc(NC(=O)C3CCCCC3)ccc2O1	inactive
CC(C)CC#Cc1ccc2c(c1)O[C@H](CN(C)C(=O)c1ccncc1)[C@H](C)CN([C@H](C)CO)S2(=O)=O	inactive

Compound	cytotoxicity call
COc1ccc(S(=O)(=O)N(C)C[C@@H]2Oc3ccc(NC(=O)CCCN(C)C)cc3CC(=O)N([C@H](C)CO)C[C@@H]2C)cc1	inactive
C[C@@H]1CN([C@H](C)CO)C(=O)c2cc(NC(=O)C3CCCCC3)ccc2O[C@@H](C)CCCCO[C@@H]1CN(C)C(=O)CCC(F)(F)F	inactive
COc1ccc(S(=O)(=O)N(C)C[C@H]2Oc3ccc(NC(=O)CCC(F)(F)F)cc3CC(=O)N([C@H](C)CO)C[C@@H]2C)cc1	inactive
C[C@@H]1CN([C@@H](C)CO)C(=O)CCCn2nncc2CO[C@@H]1CN(C)C(=O)Nc1ccc2c(c1)OCO2	inactive
CCCOc1ccc2nc(NC(=O)OC)[nH]c2c1	active
C[C@@H]1CN([C@@H](C)CO)C(=O)c2cc(C3=CCCC3)cnc2O[C@H]1CN(C)C(=O)Nc1ccc(C(F)(F)F)cc1	inactive
CN1C(=O)c2cc(NS(=O)(=O)c3ccc(F)cc3)ccc2OC[C@@H]2O[C@@H](CC(=O)NCC(F)(F)F)CC[C@H]21	inactive
COc1ccc(S(=O)(=O)Nc2ccc3c(c2)C(=O)N([C@@H](C)CO)C[C@@H](C)[C@@H](CN(C)Cc2ccc(Cl)c(Cl)c2)OCCCC[C@@H](C)O3)cc1	active
C[C@@H]1CN([C@H](C)CO)C(=O)c2cc(NC(=O)Nc3cccc4ccccc34)ccc2O[C@H]1CN(C)Cc1ccc(-c2ccccc2)cc1	active
CCc1oc(CC[C@@H](CO)NC(=O)NCCn2cc(C3(O)CCCCC3)nn2)c(C(=O)OC)c1C(=O)OC	inactive
C[C@@H]1CCCCO[C@H](CN(C)Cc2ccc(C(F)(F)F)cc2)[C@H](C)CN([C@@H](C)CO)C(=O)c2cc(NC(=O)C3CCCCC3)ccc2O1	active
C[C@@H]1CCCCO[C@H](CN(C)S(=O)(=O)c2ccccc2)[C@@H](C)CN([C@@H](C)CO)C(=O)c2cc(NC(=O)c3ccccc3)ccc2O1	inactive
C[C@H]1CCCCO[C@H](CN(C)Cc2ccc3c(c2)OCO3)[C@@H](C)CN([C@@H](C)CO)C(=O)c2cc(NC(=O)CCC(F)(F)F)ccc2O1	inactive
CO[C@H]1CN(C)C(=O)c2ccc(NS(C)(=O)=O)cc2OC[C@@H](C)N(C(=O)C2CCCCC2)C[C@@H]1C	inactive
C[C@@H]1CCCCO[C@H](CN(C)Cc2ccccc2)[C@@H](C)CN([C@@H](C)CO)C(=O)c2cc(NC(=O)Nc3ccc(F)cc3)ccc2O1	inactive
C[C@@H]1CCCCO[C@H](CN(C)C(=O)Cc2ccccc2)[C@@H](C)CN([C@@H](C)CO)C(=O)c2cc(NC(=O)Nc3ccc(C(F)(F)F)cc3)ccc2O1	inactive
CCN1CCC[C@@H]1CN1CNC(=S)NC1	active
O=C(C[C@@H]1C[C@@H]2c3cc(NC(=O)c4ccc5c(c4)OCO5)ccc3O[C@@H]2[C@H](CO)O1)NCCc1ccccc1	active
NC(=O)[C@H]1[C@@H]2C(=O)O[C@@H](c3ccccc3)[C@@H](c3ccccc3)N2[C@@H](c2ccccc2OCCO)[C@]12C(=O)Nc1ccc(C#CC3=CCCCC3)cc12	active
CC(C)NC(=O)N(C)C[C@H]1Oc2ccc(NC(=O)C3CCCCC3)cc2C(=O)N([C@@H](C)CO)C[C@@H]1C	inactive
C[C@H](CO)N1C[C@H](C)[C@H](CN(C)Cc2ccc(-c3ccccc3)cc2)Oc2ccc(NC(=O)CCC(F)(F)F)cc2CC1=O	inactive
C[C@H](CO)N1C[C@H](C)[C@H](CN(C)Cc2ccc(Oc3ccccc3)cc2)Oc2ccc(NC(=O)Cc3cn(C)c4ccccc34)cc2C1=O	active
C[C@H]1CCCCO[C@H](CN(C)S(=O)(=O)c2ccccc2)[C@@H](C)CN([C@@H](C)CO)C(=O)c2cc(NC(=O)Nc3ccc(F)cc3)ccc2O1	active
O=C(C[C@@H]1CC[C@H](NS(=O)(=O)c2ccccc2)[C@H](CO)O1)NCc1ccncn1	inactive

Compound	cytotoxicity call
O=S(=O)(NCCN(C/C=C/c1ccc(F)cc1)C/C=C/c1ccc(F)cc1)c1cccc2cnccc12	inactive
COc1ccc2c3c([nH]c2c1)[C@H](CO)N(Cc1ccccc1)C[C@]13CCN(CC1)C(=O)Nc1cccc(c1)F	inactive
Cc1ccc(S(=O)(=O)Nc2ccc3c(c2)C(=O)N([C@@H](C)CO)C[C@@H](C)[C@H](CN(C)C(=O)NC2CCCCC2)OCCCC[C@@H](C)O3)cc1	active
C[C@@H]1CCCCO[C@@H](CN(C)Cc2ccccc2)[C@H](C)CN([C@H](C)CO)C(=O)c2cc(NC(=O)Nc3ccc(F)cc3)ccc2O1	inactive
Cc1cccc(NC(=O)Nc2ccc3c(c2)C(=O)N(C)[C@H]2CC[C@H](CC(=O)NCc4ccccc4Cl)O[C@H]2CO3)c1	inactive
Cc1ccc(S(=O)(=O)Nc2ccc3c(c2)C(=O)N([C@@H](C)CO)C[C@@H](C)[C@H](CN(C)C(=O)Nc2ccc(C(F)(F)F)cc2)OCCCC[C@@H](C)O3)cc1	inactive
OCC1CCNCC1	inactive
COc1ccc(S(=O)(=O)N(C)C[C@H]2Oc3ccc(N(C)C)cc3CC(=O)N([C@@H](C)CO)C[C@H]2C)cc1	inactive
C[C@@H]1CN([C@H](C)CO)C(=O)c2cccc(NC(=O)c3ccc(-c4nccs4)cc3)c2O[C@@H]1CN(C)Cc1ccccc1	inactive
C[C@H]1CCCCO[C@H](CN(C)S(=O)(=O)c2ccc(F)cc2)[C@@H](C)CN([C@@H](C)CO)C(=O)c2cc(NC(=O)c3ccccc3)ccc2O1	active
O=C(C[C@@H]1C[C@H]2c3cc(NC(=O)c4cccnc4)ccc3O[C@H]2[C@@H](CO)O1)NCc1cc(F)ccc1F	inactive
COc1ccc(CN(C)C[C@H]2OCCCC[C@@H](C)Oc3ccc(NC(=O)Nc4ccc(C(F)(F)F)cc4)cc3C(=O)N([C@H](C)CO)C[C@H]2C)cc1	active
C[C@@H]1CN([C@H](C)CO)C(=O)c2cccc(NC(=O)Nc3ccc4c(c3)OCO4)c2O[C@@H]1CN(C)Cc1ccc(Oc2ccccc2)cc1	inactive
CC(C)NC(=O)N(C)C[C@@H]1Oc2ccc(NS(=O)(=O)c3ccc(Cl)cc3)cc2C(=O)N([C@@H](C)CO)C[C@H]1C	inactive
C[C@@H]1CN([C@H](C)CO)C(=O)c2cc(NC(=O)C3CC3)ccc2O[C@@H]1CN(C)Cc1ccc(Oc2ccccc2)cc1	inactive
C[C@H]1CN([C@@H](C)CO)C(=O)c2cc(NC(=O)Nc3ccc(C(F)(F)F)cc3)ccc2O[C@H]1CN(C)Cc1ccc(Cl)c(Cl)c1	active
C[C@@H]1CN([C@H](C)CO)C(=O)c2cc(NC(=O)Nc3ccc(F)cc3)ccc2O[C@@H](C)CCCCO[C@@H]1CN(C)Cc1ccc(C(F)(F)F)cc1	inactive
CCCNC(=O)N(C)C[C@H]1Oc2cc(C#Cc3ccccn3)ccc2S(=O)(=O)N([C@@H](C)CO)C[C@@H]1C	inactive
COCC#Cc1cnc2c(c1)C(=O)N([C@H](C)CO)C[C@@H](C)[C@@H](CN(C)C(=O)CCN1CCCCC1)O2	inactive
C[C@H](NC(=O)C[C@H]1CC[C@@H](NC(=O)CN2CCOCC2)[C@@H](CO)O1)c1ccccc1	inactive
C[C@@H]1CN([C@H](C)CO)C(=O)Cc2cc(NC(=O)Nc3cccc4ccccc34)ccc2O[C@H]1CN(C)C(=O)NC1CCCCC1	inactive
O=C(c1ccncc1)N1C[C@H]2[C@@H](c3ccccc31)[C@H](CO)N2C(=O)CN1CCOCC1	inactive
CO[C@@H]1CN(C)C(=O)c2cc(NC(=O)Nc3cccc(Cl)c3)ccc2OC[C@H](C)N(C(=O)Nc2c(C)noc2C)C[C@@H]1C	inactive
